Compound activity: PubChem, National Center for Advancing Translational Sciences (NCATS)
Shown is part of a subset that was picked to be rich in hits.
Menin-MLL FL inh: qHTS Assay for Inhibitors Targeting the Menin-MLL Interaction in MLL Related Leukemias: Competition With Fluorescein Labeled MLL-derived Peptide | Fluorescence polarization, fluorescein-MLL peptide displacement from menin | FP activity change, % at 61.4 µM | 290,000 tested, under 10 active; active means well fitted curve in the direction sought with a large enough effect in the polarisation, not every such curve was filed as active; inconclusive means small, poorly fitted or top-dose-only effect, or effect the other way, or a change in a side signal; inactive means no such curve, though single readings can be large or run the other way; the % refers to the polarisation
GoLoco inh red: qHTS Assay for Inhibitors of RGS12 GoLoco Motif Activity (Red Fluorophore); Gai1:RGS12 GoLoco peptide FP, rhodamine, 10 min; Potency, µM (doses to about 61.6 µM), hits mostly inhibitors; 230,000 tested, 0.44% active; active means well fitted inhibition curve with a large enough effect, not every such curve was filed as active; inactive means no such curve, though single readings can be large or run the other way; further: nearly all actives have a fitted effect of over 30% in size
MLL CXXC-DNA inh: qHTS Fluorescence Polarization Assay for Inhibitors of MLL CXXC domain - DNA interaction. AID 2662, 2010. Histone-lysine N-methyltransferase 2A (Homo sapiens), Q03164. Potency, µM (top dose mostly 115 µM), most hits filed as inhibitors. MLL-CXXC / FITC-HOXA9 DNA fluorescence polarization. 290,000 tested, 0.037% active; active means well fitted inhibition curve with a large enough effect in the polarisation, with a control signal flat, not every such curve was filed as active; inconclusive means small, poorly fitted or top-dose-only effect, or effect the other way, or a change in a side signal; inactive means no such curve, though single readings can be large or run the other way; the % refers to the polarisation
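Purified MLL-CXXC (added from a 7 uM solution) was preincubated 5 min at ambient with pinned compounds in 50 mM Tris-HCl pH 7.5, 50 mM NaCl, 1 mM DTT, 0.05% BSA. Fluorescein-labeled HOX-A9 DNA (50 nM solution) followed, 30 min, then polarization read.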
Menin MLL FP TR: qHTS Assay for Inhibitors Targeting the Menin-MLL Interaction in MLL Related Leukemias: Competition With Texas Red Labeled MLL-derived Mutant Peptide. Menin + Texas Red MLL mutant peptide, fluorescence polarization. Potency, µM (highest dose often 61.6 µM), hits mostly inhibitors. 270,000 tested, 0.23% active. AID 1768, 2009; active means well fitted inhibition curve with a large enough effect in the polarisation, with a control signal flat, not every such curve was filed as active; inconclusive means small, poorly fitted or top-dose-only effect, or effect the other way, or a change in a side signal; inactive means no such curve, though single readings can be large or run the other way; the % refers to the polarisation
MLL CXXC Fl: qHTS Fluorescence Polarization (FP) Assay for Inhibitors of MLL CXXC domain - DNA interaction: Fluorescein FP; shares compounds with MLL CXXC-DNA inh; MLL CXXC-DNA binding, fluorescein FP; Potency, µM (top dose mostly 345 µM), most hits filed as inhibitors; 200 tested, 70% active; AID 624160, 2012; further: nearly all actives have a fitted effect of over 80% in size
MLL CXXC FP-TR: qHTS Fluorescence Polarization (FP) Assay for Inhibitors of MLL CXXC domain - DNA interaction: Texas Red FP | shares compounds with MLL CXXC-DNA inh | Potency, µM (series often up to 345 µM), usual class: inhibitors | MLL CXXC-DNA binding, Texas Red fluorescence polarization | 200 tested, 40% active | AID 624161, 2012; further: nearly all actives have a fitted effect of over 75% in size
MLL CXXC HTRF: qHTS Fluorescence Polarization (FP) Assay for Inhibitors of MLL CXXC domain - DNA interaction: HTRF Assay | shares compounds with MLL CXXC-DNA inh | Potency, µM (highest dose often 172 µM), hits mostly inhibitors | 210 tested, 30% active | MLL CXXC-DNA binding, HTRF, biochemical | AID 624162, 2012; further: nearly all actives have a fitted effect of over 80% in size
Large screens that a line does not name were inactive (follow-up assays come after a bar, where shown). Unless noted, the call rests on the fitted dose curve; in most records, active means well fitted inhibition curve with a large enough effect; inconclusive means small, poorly fitted or top-dose-only effect; inactive means no such curve, though single readings can be large or run the other way.

N#CC(C#N)=C1C=C2C=C(N3CCCCCC3)CCC2CC1 (configuration not stated)	Menin-MLL FL inh inconclusive, MLL CXXC-DNA inh inconclusive, Menin MLL FP TR inconclusive | MLL CXXC Fl 0.448µM | MLL CXXC FP-TR 71.1µM | MLL CXXC HTRF inactive
O=C(O)CCN1C(=O)/C(=C\c2cccc(OCC(=O)Nc3ccc(Cl)cc3)c2)SC1=S	MLL CXXC-DNA inh inconclusive (no result: Menin MLL FP TR) | MLL CXXC Fl inconclusive | MLL CXXC FP-TR 142µM | MLL CXXC HTRF inactive
CCCC[C@@H]1CCCO[C@@](C(=O)NCCN2CCOCC2)(C(F)(F)F)C1	none (no result: GoLoco inh red, MLL CXXC-DNA inh)
COc1ccc(-c2ccc(C(C)=O)cc2)cc1C1C2C=CCC(C)C2C(=O)N1Cc1ccccc1 (configuration not stated)	none (no result: GoLoco inh red, MLL CXXC-DNA inh)
COc1cccc([C@@H]2Oc3ccc(OC)cc3C[C@H]2OC(=O)N[C@H](C)C2CCCCC2)c1	none (no result: MLL CXXC-DNA inh)
CCC12OC(=N)C(C#N)(C1C)C(C#N)(C#N)C(c1ccccc1)O2 (configuration not stated)	MLL CXXC-DNA inh 20µM | MLL CXXC Fl 12.6µM | MLL CXXC FP-TR 22.5µM | MLL CXXC HTRF inactive
CC1(C)CC(=O)C(C(C2=C(O)CC(C)(C)CC2=O)c2ccc(Br)s2)C(=O)C1 (configuration not stated)	MLL CXXC-DNA inh inconclusive | MLL CXXC Fl 40µM | MLL CXXC FP-TR inactive | MLL CXXC HTRF 15.3µM
CC(C)c1nnc(NC(=O)c2cc3cc(Br)ccc3oc2=O)s1	MLL CXXC-DNA inh inconclusive (no result: Menin MLL FP TR) | MLL CXXC Fl inactive | MLL CXXC FP-TR inactive | MLL CXXC HTRF inactive
Cc1ccc(C(C2=C(O)CC(C)(C)CC2=O)C2C(=O)CC(C)(C)CC2=O)s1 (configuration not stated)	MLL CXXC-DNA inh inconclusive
N#CC(C#N)=C1C=C2C=C(N3CCOCC3)CCC2CC1 (configuration not stated)	Menin-MLL FL inh inconclusive, MLL CXXC-DNA inh inconclusive
COC(=O)NC1C=CCCC1C(C)=O (configuration not stated)	none (no result: MLL CXXC-DNA inh)
Cc1ccc(NC(=O)COc2cccc(/C=C3\SC(=S)N(CCC(=O)O)C3=O)c2)cc1Cl	none (no result: Menin MLL FP TR)
